{
  "source": "PubChem BioAssay (NCATS)",
  "note": "Several values for one entry are separate records, joined by “and”; a condition that tells them apart may be missing. Equal values may be shown once. Results filed as inconclusive are left out. A number with no mark means an inactive call. Activity calls are given as the source filed them. The call rests on the fitted dose curve; in most records, active means well fitted curve in the direction sought with a large enough effect; inconclusive means small, poorly fitted or top-dose-only effect, or another doubt; inactive means no such curve, though single readings can be large; an effect the other way counts as inactive or inconclusive. Further: nearly all actives have a fitted effect of over 70% in size. On the % scale 0 is the no-effect control and ±100 the full control effect; potency means the concentration at half of the fitted maximal effect.",
  "data": [
    {"experiment": "Primary qHTS for inhibitors of nuclear receptor binding SET domain protein 2 (NSD2) in an isogenic RCH-ACV NSD2 p.E1099K mutant (9B) (AID 1645876)", "conditions": "RCH-ACV NSD2 E1099K (9B) viability, CellTiter-Glo, 72 h; series mostly up to 44.9 µM; activity change, negative = viability loss: at the top concentration", "values": [
      {"compound": "NC(=O)c1noc([C@H](CCCC2CCCCC2)CC(=O)NO)n1", "Potency": "1.86 µM (active)"},
      {"compound": "CCC(=O)N1CCN(c2ccc(-n3c(=O)ccc4cnc5ccc(-c6cnc7ccccc7c6)cc5c43)cc2C(F)(F)F)CC1", "Potency": "13.3 nM (active) and 12.9 nM (active)"},
      {"compound": "OC(c1cc(C(F)(F)F)nc2c(C(F)(F)F)cccc12)C1CCCCN1", "note": "(stereo not given)", "Potency": "11.8 µM (active)"},
      {"compound": "COc1cc([C@@H]2c3cc4c(cc3[C@@H](O[C@@H]3O[C@@H]5CO[C@@H](C)O[C@@H]5[C@H](O)[C@@H]3O)[C@H]3COC(=O)[C@H]23)OCO4)cc(OC)c1O", "Potency": "0.263 µM (active)"},
      {"compound": "CCc1cc(-c2n[nH]c(C)c2-c2ccc3c(c2)OCCO3)c(O)cc1O", "Potency": "8.33 µM (active)"},
      {"compound": "Cc1cnc(-c2cc(N3CCN(C(=O)CCS(C)(=O)=O)CC3)ncc2Cl)c(C)c1", "Potency": "inactive"},
      {"compound": "CN1c2ccccc2C(=O)N2CCc3c([nH]c4ccccc34)C21", "note": "(stereo not given)", "Potency": "2.09 µM (active)"},
      {"compound": "CC(C)(C)c1nc(-c2cccc(NS(=O)(=O)c3c(F)cccc3F)c2F)c(-c2ccnc(N)n2)s1", "Potency": "5.9 µM (active)"},
      {"compound": "CN1N=C(N)c2cn([C@@H]3O[C@H](COP(=O)(O)O)[C@@H](O)[C@@H]3O)c3ncnc1c23", "Potency": "2.63 µM (active)"},
      {"compound": "Cc1ccccc1-n1c(Cn2nc(-c3cccc(O)c3)c3c(N)ncnc32)nc2cccc(C)c2c1=O", "Potency": "0.186 µM (active)"}
    ]},
    {"experiment": "Primary qHTS for inhibitors of nuclear receptor binding SET domain protein 2 (NSD2) in an RCH-ACV wild type WT cells (2C) (AID 1645877)", "conditions": "RCH-ACV NSD2 WT (2C) viability, CellTiter-Glo, 72 h; series mostly up to 44.9 µM; activity change, negative = cell killing: at the top concentration", "units": {"activity change, negative = cell killing": "%"}, "values": [
      {"compound": "Cc1nn(Cc2ccccc2Cl)c(C)c1CN(C)CC(O)COc1ccc(Cl)cc1", "note": "(stereo not given)", "Potency": "14.8 µM (active)"},
      {"compound": "O=C(c1ccc(C(=O)N2CCC(N3CCCC3)CC2)c(Nc2ccccc2)c1)N1CCC(N2CCCC2)CC1", "Potency": "inactive"},
      {"compound": "CN1CCN(c2cccc(Nc3nc4c(-c5ccc(S(C)(=O)=O)cc5)cccn4n3)c2)CC1", "Potency": "1.63 µM (active) and 8.33 µM (active)"},
      {"compound": "CC[C@H](C=C[C@@H](C)[C@H]1CC[C@H]2[C@@H]3CC=C4C[C@@H](O)CC[C@]4(C)[C@@H]3CC[C@]12C)C(C)C", "outcome": "inactive [at 17.3 µM]"},
      {"compound": "CN(C)CCOc1cc(-c2cn[nH]c2)ccc1NC(=O)C1COc2ccccc2O1", "note": "(stereo not given)", "Potency": "4.59 µM (active)"},
      {"compound": "CN(C)c1nc(Cc2ccc(NC(=O)c3ccc(C(F)(F)F)cc3)cc2)nc(N(C)C)c1CC(=O)O", "outcome": "inactive"},
      {"compound": "Cc1cn([C@@H]2C[C@@H](O)[C@H](CO)O2)c(=O)[nH]c1=O", "activity change, negative = cell killing": 2.1},
      {"compound": "COc1ccc(-c2cc3nccn3c(Nc3ncccc3C(N)=O)n2)cc1OC", "Potency": "0.728 µM (active)"},
      {"compound": "CCN1C[C@H](C)n2c(c(O)c3c(=O)n(Cc4ccc(F)c(Cl)c4)nc(C(=O)NC)c32)C1=O", "Potency": "inactive"},
      {"compound": "COc1cc2nccc(Oc3ccc(NC(=O)Nc4cc(C)on4)c(Cl)c3)c2cc1OC", "Potency": "728 nM (active) and 4.17 µM (active)"},
      {"compound": "N#CC(c1ccc(Cl)cc1)c1c(Cl)cc(-n2ncc(=O)[nH]c2=O)cc1Cl", "note": "(stereo not given)", "activity change, negative = cell killing": -23.6},
      {"compound": "OC(c1cc(C(F)(F)F)nc2c(C(F)(F)F)cccc12)C1CCCCN1", "note": "(stereo not given)", "Potency": "13.2 µM (active)"},
      {"compound": "CCc1cc(-c2n[nH]c(C)c2-c2ccc3c(c2)OCCO3)c(O)cc1O", "Potency": "7.42 µM (active)"},
      {"compound": "Cc1cnc(-c2cc(N3CCN(C(=O)CCS(C)(=O)=O)CC3)ncc2Cl)c(C)c1", "Potency": "inactive"},
      {"compound": "CC(C)(C)c1nc(-c2cccc(NS(=O)(=O)c3c(F)cccc3F)c2F)c(-c2ccnc(N)n2)s1", "Potency": "4.68 µM (active)"}
    ]}
  ]
}
